Measurements as given in the supplement of paper PMC6555819.

How the values were obtained:
Test in all cases: PBM binding z-score (relative to random genomic background probes); higher = stronger binding; sequences stand for … in GC…GCGATTGACAGCGTAGAATGAAGG
[1] = system: FXR:RXRa (NR concentration 270 nM, RXRa partner concentration 90 nM)
Summary of the method: (§1)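 Binding z-scores were set against random background probes. The data came from custom Agilent 4×180K protein-binding microarrays carrying double-stranded probes with 34-nt variable regions, incubated 1 h with ligand-free nuclear receptor dimers. Partner-specific antibodies detected binding, and scanned fluorescence was regression-normalized.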

[2] = system: LXRa:RXRa (NR concentration 270 nM, RXRa partner concentration 90 nM)
Summary of the method: as §1

[3] = system: LXRa homodimer (NR concentration 270 nM)
Summary of the method: as §1

[4] = system: LXRb:RXRa (NR concentration 270 nM, RXRa partner concentration 90 nM)
Summary of the method: as §1

[5] = system: LXRb homodimer (NR concentration 270 nM)
Summary of the method: as §1

[6] = system: PPARa:RXRa (NR concentration 270 nM, RXRa partner concentration 90 nM)
Summary of the method: as §1

[7] = system: PPARg:RXRa (NR concentration 180 nM, RXRa partner concentration 90 nM)
Summary of the method: as §1

[8] = system: PPARg:RXRa 270nM:90nM, anti-RXR (NR concentration 270 nM, RXRa partner concentration 90 nM)
Summary of the method: as §1

[9] = system: PPARg:RXRa 30nM:10nM, anti-RXR (NR concentration 30 nM, RXRa partner concentration 10 nM)
Summary of the method: as §1

[10] = system: PPARg:RXRa 90nM:30nM, anti-RXR (NR concentration 90 nM, RXRa partner concentration 30 nM)
Summary of the method: as §1

[11] = system: PPARg:RXRa DBDmut IVT, anti-RXR (DBD mutation: RXRa K156A/R161A, NR concentration 270 nM, RXRa partner concentration 90 nM)
Summary of the method: as §1

[12] = system: PPARg:RXRa IVT, anti-PPARg (NR concentration 270 nM, RXRa partner concentration 90 nM)
Summary of the method: as §1

[13] = system: PPARg DBDmut:RXRa IVT, anti-PPARg (DBD mutation: PPARg1 K132A/R137A, NR concentration 270 nM, RXRa partner concentration 90 nM)
Summary of the method: as §1

[14] = system: PPARg DBDmut IVT, anti-PPARg (DBD mutation: PPARg1 K132A/R137A, NR concentration 270 nM)
Summary of the method: as §1

[15] = system: PPARg homodimer (NR concentration 180 nM)
Summary of the method: as §1

[16] = system: PXR:RXRa (NR concentration 270 nM, RXRa partner concentration 90 nM)
Summary of the method: as §1

[17] = system: PXR homodimer (NR concentration 270 nM)
Summary of the method: as §1

[18] = system: RARa:RXR (NR concentration 270 nM, RXRa partner concentration 90 nM)
Summary of the method: as §1

[19] = system: RARa homodimer (NR concentration 270 nM)
Summary of the method: as §1

[20] = system: RARb:RXRa (NR concentration 270 nM, RXRa partner concentration 90 nM)
Summary of the method: as §1

Row | Sequence | PBM binding z-score [1] | PBM binding z-score [2] | PBM binding z-score [3] | PBM binding z-score [4] | PBM binding z-score [5] | PBM binding z-score [6] | PBM binding z-score [7] | PBM binding z-score [8] | PBM binding z-score [9] | PBM binding z-score [10] | PBM binding z-score [11] | PBM binding z-score [12] | PBM binding z-score [13] | PBM binding z-score [14] | PBM binding z-score [15] | PBM binding z-score [16] | PBM binding z-score [17] | PBM binding z-score [18] | PBM binding z-score [19] | PBM binding z-score [20]
1 | ATATGTAGGTTACATCCAGGTCATTCAGGCTATG | 2.67 | 4.56 | 3.72 | 3.08 | 0.989 | 4.38 | 5.7 | 4.88 | 2.67 | 4.04 | 7.73 | 7.59 | 2.75 | 2.95 | 2.59 | 3.82 | 4.54 | 3.35 | 1.06 | 2.53
2 | AGAACGAGGGCAGTGAGTTGATAGCACGGGTGGC | -0.476 | -0.6 | -0.882 | -0.705 | -0.698 | 0.144 | 0.647 | -0.0577 | -0.624 | -0.408 | 2.18 | 1.32 | 0.223 | -0.247 | -0.315 | 0.372 | 2 | -0.326 | -0.462 | 1.6
3 | GGAACGAGGGCAAAGTTGCTAGCATCTGTCGACG | 0.659 | 0.547 | -0.512 | 0.42 | -0.761 | 2.65 | 3.83 | 5.03 | 2.76 | 5.06 | 3.98 | 3.83 | 0.283 | 0.105 | 0.354 | 0.708 | -0.31 | 0.566 | -1.12 | 2.38
4 | GCGACTGGGGCAAAGCAGGTTACCAAAAGGTTGG | 0.475 | 0.517 | -0.168 | 0.19 | -1.32 | 1.78 | 1.11 | 1.55 | -0.194 | 0.774 | 4.78 | 3.6 | -0.303 | -0.695 | -0.131 | 0.48 | -0.452 | 0.862 | -0.773 | 1.02
5 | CCTTACGGGTCACTGACAGGTTATAGAATTTGGA | 5.11 | 4.02 | 0.265 | 3.45 | 0.0176 | 4.89 | 4.24 | 4.49 | 1.75 | 3.35 | 3.42 | 3.6 | 1.19 | 0.387 | 2.22 | 3.68 | 0.414 | 4.32 | 1.29 | 3.93
6 | ACAAGCAGGCCAAGTTTGGGTCACTCAAACAAAG | 0.226 | 0.181 | -0.641 | 0.53 | -0.924 | 1.51 | 0.101 | 0.443 | -0.289 | 0.124 | 0.823 | 1.59 | -0.817 | -0.239 | -0.0252 | 0.706 | -0.465 | 1.56 | -0.485 | 2
7 | TCATGTAGGTAATACAGGTGAAAGTCGGCATCTA | 0.0966 | 0.506 | 0.125 | 0.469 | -0.485 | 1.63 | 1.15 | 1.94 | 2.84 | 2.25 | 3.86 | 3.68 | 0.771 | 0.521 | 0.456 | 0.27 | -0.325 | 0.507 | 0.465 | 0.0857
8 | AGAATAAGGTTATACGTAGATCAGGGAAGAAAGT | 1.99 | 1.9 | 0.223 | 1.56 | 0.0959 | 2.65 | 1.67 | 1.3 | 0.895 | 1.04 | 2.81 | 1.19 | 1.32 | 1.1 | 0.729 | 1.03 | 0.578 | 1.66 | 0.976 | 1.64
9 | TCTAGTTGGTCAAGGGTCACACACTCGAAATGCG | 4.17 | 3.76 | 1.25 | 4.01 | 0.821 | 5.27 | 9.83 | 8.51 | 9.9 | 9.97 | 2.52 | 5.1 | 1.64 | 0.978 | 4.73 | 4.32 | 0.895 | 5.98 | 2.83 | 3.94
10 | ACTCGGAGGACAAAGATCAGAGCTACGCCAGTGA | -0.308 | -0.42 | -0.56 | -0.616 | -0.443 | 0.399 | 1.61 | 2.24 | 0.508 | 1.43 | 0.131 | -0.127 | -1.09 | -0.113 | -0.398 | -0.522 | -0.433 | -0.384 | -0.637 | 0.778
11 | CCGACTGGGGCAAAGGTTACCATCCTCAGTACGA | 1.66 | 1.25 | -0.21 | 1.79 | -0.941 | 5.49 | 10.9 | 9.37 | 8.35 | 10.1 | 4.64 | 5.59 | -0.502 | -0.948 | 1.17 | 2.56 | -0.625 | 4.05 | -0.46 | 2.39
12 | CGTCCAAGGTCAATGCTAGGTCAGTGACAGCATT | 6.74 | 5.78 | 2.73 | 4.19 | 1.14 | 5.31 | 4.11 | 4.64 | 1.38 | 3.44 | 3.59 | 4.07 | 0.933 | 0.0917 | 5.74 | 4.98 | 1.04 | 6.17 | 2.41 | 5.26
13 | ACTAGCAGGCGAAGTTTGGGTCACTCAAACAAAG | -0.1 | -0.222 | -0.509 | 0.307 | -0.961 | 1.22 | -0.19 | 0.0876 | -0.449 | -0.106 | -0.461 | 0.0553 | -0.763 | -1.05 | -0.0559 | 0.583 | -0.27 | 1.15 | -0.491 | 1.14
